Results published in PubChem BioAssay (NCI).
This is part of a sample that, as a whole, favours compounds with a hit. Of some 83,000 tested, about 20% had one in any assay.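 Results are percent growth after 48 hours of single-concentration exposure. 100 means growth as in untreated cells, lower positive values show inhibition; negative values down to -100 show cell death.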 Values without a mark were called inactive. Activity calls are given as the source filed them. How the source made its calls: active means growth percent below 10; inactive means the rest.

Test system: MDA-MB-468 breast
Experiment: NCI-60 one-dose screen, 48 h (100 = growth as untreated, 0 = no growth, -100 = all killed)
Details: 10 µM unless noted

SMILES | growth
CCOC(=O)C(=Cc1ccc(C#N)cc1)C(=O)OCC | 15.6%
O=C(c1cc2ccccc2o1)c1nn(-c2ccccc2)/c(=N/N=Cc2cn(-c3ccccc3)nc2-c2cc3ccccc3oc2=O)s1 | 105%
O=c1onc(-c2ccccc2)c2ccccc12 | 108%
COc1ccc(CCNC(=S)NN)cc1OC | 128%
CCN1CCN(c2ccc(NC(=O)Nc3ccc4c(ccn4-c4ccnc(C(=O)NC)c4)c3)cc2C(F)(F)F)CC1 | 65.9%
COc1cc(Nc2ncc(F)c(Nc3ccc4c(n3)NC(=O)C(C)(C)O4)n2)cc(OC)c1OC | 27.7%
N#Cc1c(-c2ccccc2)cc(-c2ccccc2)n(CCC(=O)O)c1=O | 26.6%
O=C(O)c1[nH]c(=O)[nH]c(=O)c1[N+](=O)[O-] | 109%
Oc1ccccc1C=Nc1ccccc1N=Cc1ccccc1O.[Cu+2] | 47.5%
Nc1cc(C(=O)O)[nH]c(=S)n1 | 95.3%
CCOc1ccc(C(=O)NCC(C)C)cc1 | 105%
COc1cc(C2C3=C(COC3=O)N(CCO)c3cc4c(cc32)OCCO4)cc(OC)c1O (stereo not given) | -24.4% (active)
C[C@]12CC[C@@H]3c4ccc(O)c([N+](=O)[O-])c4CC[C@H]3[C@@H]1CC[C@@H]2NS(=O)(=O)c1cccc(Br)c1 | 39.8%
CC1C(=O)c2ccccc2CC1C(=O)O (stereo not given) | 118%
C/C=C(/C)n1cnc2c(Nc3ccccn3)nc(Cl)nc21 | 93%
